This is one part of a sample in which hits are shown more often than they occur.
PKM2 inh: qHTS Assay for Inhibitors of Human Muscle isoform 2 Pyruvate Kinase. Pyruvate kinase PKM (Homo sapiens), P14618. Potency, µM (series often up to 57.5 µM), for the others: at the top dose activity change, negative = inhibition, most hits filed as inhibitors. purified PKM2, ATP generation, Kinase-Glo luminescence. hit rate 0.058% among 260,000; active = well fitted inhibition curve with a large enough effect; also: nearly all actives have a fitted effect of over 60% in size
Target sequence (P14618 whole entry, looked up, canonical isoform): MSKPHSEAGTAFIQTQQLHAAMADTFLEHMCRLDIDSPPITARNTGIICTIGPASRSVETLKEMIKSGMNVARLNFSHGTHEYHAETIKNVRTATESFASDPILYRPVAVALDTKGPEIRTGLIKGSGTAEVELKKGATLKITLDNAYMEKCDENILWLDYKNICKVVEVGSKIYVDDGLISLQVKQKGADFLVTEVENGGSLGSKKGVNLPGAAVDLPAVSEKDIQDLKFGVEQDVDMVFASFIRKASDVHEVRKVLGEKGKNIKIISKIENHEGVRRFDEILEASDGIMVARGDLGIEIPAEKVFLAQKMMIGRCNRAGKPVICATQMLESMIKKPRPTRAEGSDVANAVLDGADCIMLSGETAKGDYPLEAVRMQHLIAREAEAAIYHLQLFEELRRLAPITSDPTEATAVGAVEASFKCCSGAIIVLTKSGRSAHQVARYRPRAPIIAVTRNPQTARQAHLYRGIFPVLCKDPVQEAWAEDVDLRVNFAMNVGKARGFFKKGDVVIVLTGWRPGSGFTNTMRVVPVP
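Coupled luciferase luminescence (Kinase-Glo) detects ATP generated from 0.1 mM ADP and 0.5 mM PEP in imidazole buffer pH 7.2 with KCl, MgCl2; 1 h at room temperature. Enzyme at intermediate activity; normalized to uninhibited and no-enzyme controls.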
The depositor's hits bear a star; [ ] = remark or other dose. Potency is read from the fitted curve at half-maximal effect.

SMILES | PKM2 inh
COc1ccc(NC(=O)c2ccccn2)cc1 | 14µM*
O=S(=O)(NCCSc1ccccn1)c1ccc(Br)cc1 | 96%
CN(C)CCNC(=O)c1c(CSc2ccccc2)noc1C(=O)NCc1ccccc1 | 2%
O=C(NCc1ccc(Cl)cc1)N1CCN(S(=O)(=O)c2ccccc2)CC1 | 56%
CCOC(=O)c1c(C)sc2c1N(C(C)=O)c1cc(Cl)ccc1S2 | 78%
Cc1ccc(-c2cc3c(nn2)-c2ccccc2C3=O)cc1 | 13µM*
O=C1NC(=S)S/C1=C1\Sc2ccccc2N1CCCS(=O)(=O)O | 11µM*
CCCCCCCN1CCC(=O)N([C@H](CO)c2ccccc2)CC1 | 31%
N#C/C(=C\c1ccc(F)c(Cl)c1)S(=O)(=O)c1ccccn1 | -3%
CCOc1ccc2nc(/N=C/c3c(C)[nH]n(-c4ccc(C)cc4)c3=O)sc2c1 | 13µM*
O=C(/C=C/c1ccccc1[N+](=O)[O-])Nc1cccnc1 | 47%
Cn1c(=O)n(C)c2cc(NS(=O)(=O)c3cccs3)ccc21 | 36%
O=c1[nH]c2ccccc2nc1Cc1ccc([N+](=O)[O-])cc1 | 38%
O=C(Nc1ccccn1)c1cc2ccccc2o1 | 13µM*
COc1ccc(S(=O)(=O)N2CCN(C(=O)C3CCCO3)CC2)cc1 (stereo unspecified) | 49%
COc1ccc(S(=O)(=O)c2ccc(OC)cc2)cc1 | 45%
CCOc1ccccc1NC(=S)N1CCN(c2ccccc2F)CC1 | -23%
Cc1ccc(-c2cc(-c3ccc(Cl)cc3)c(C#N)c(N)n2)o1 | 58%
CCCn1c(N)c(C(=O)CSc2nc(C)cs2)c(=O)n(C)c1=O | 110%
COc1cc(CN2CCNC(=O)C2CC(=O)N2CCCO2)cc(OC)c1 (stereo unspecified) | 70%
CC(=O)N1[C@H](C)C=C[C@]1(Cc1ccccc1)C(=O)NCc1ccc(C)o1 | 52%
COC(=O)c1cc(-c2ccc(C)o2)nc2ccccc12 | 56%
CN(C)c1ccc(/C=N/NC(=O)c2ccnn2C)cc1 | 7.9µM*
CCn1c(C)nc2cc(-c3nc4n(n3)Cc3ccccc3-4)ccc21 | 16µM*
O=C(Nc1ccc(NC(=S)NC(=O)c2cccs2)cc1)c1ccco1 | 108%
SMILES | PKM2 inh
Cc1ccc(/C=C2/NC(=O)N(c3ccccc3)C2=O)o1 | 56%
O=C(NCc1ccc(/C=c2\sc3n(c2=O)CCN=3)o1)C(=O)Nc1ccccc1 | 61%
Cc1cc(NC(=O)CSc2ccc(-c3ccc(F)cc3)nn2)no1 | 70%
Cc1ccc(NC2=C(CC(=O)O)C(c3ccccc3)N(c3ccc(C)cc3)C2=O)cc1 (stereo unspecified) | 35%
CCN(Cc1ccncc1)Cc1c(O)ccc2cc(Br)ccc12 | 36%
COc1ccc(-c2csc(NC(=O)c3cccs3)c2C(=O)O)cc1OC | 22µM*
CC(=O)N(c1nnc(-c2cccc(C)c2)s1)C1CCCC1 | 46%
Cc1cccc(/C(N)=N/OC(=O)c2cccs2)c1 | 13µM*
Clc1cc2c(c(CSc3nc4ccccc4n4cccc34)c1)OCOC2 | 30%
COc1ccc(-c2cc3nc(C)cc(N)n3n2)cc1 | 14µM*
Cc1ccc(C=C2C(=O)c3ccccc3C2=O)o1 | 14µM*
CN(CC1CCCN(CCc2cccc(C(F)(F)F)c2)C1)C(=O)c1cc2ccccc2o1 (stereo unspecified) | 38%
O=C(COc1ccccc1C(=O)N/N=C\c1ccc(O)c(O)c1)N/N=C/c1ccc(O)c(O)c1 | 56%
CC(=O)c1ccn(S(=O)(=O)c2ccccc2)c1 | 41%
COc1ccc2c(c1OC)C(=O)OC2N1C(=O)CC[C@H]1C(=O)Nc1ccc(F)cc1F (stereo partly specified) | -5%
COc1nc(C)nc2c1sc(=S)n2C | 41%
COc1ccc(-n2c(=S)[nH]c3ncccc3c2=O)cc1 | 0%
CC(=O)Nc1ccc(N(C(=O)c2ccco2)C(C(=O)NC2CCCC2)c2ccc(N3CCOCC3)cc2)cc1 (stereo unspecified) | 56%
O=C(O)c1ccc(NC(=S)NC(=O)c2ccc(-c3ccccc3)cc2)cc1 | 49%
O=C1COc2ccc(C(=O)COC(=O)Cc3ccsc3)cc2N1 | 70%
Cc1cccc2sc(NS(=O)(=O)c3ccccc3)nc12 | 33%
CCOC(=O)c1c(-c2ccc(C)o2)csc1NC(=O)COC(=O)c1cccs1 | 66%
Cc1nn(CCC(=O)N2CCN(S(=O)(=O)c3ccccc3)CC2)c(C)c1C | 83%
Cc1ccsc1/C=N/Nc1nc(=O)[nH]nc1C | 14µM*
O=S(=O)(c1ccccc1)C1(C2CC(c3ccccc3)=NO2)CC(O)C1 (stereo unspecified) | 0%
SMILES | PKM2 inh
c1ccc(C2=NNC(=NC3CC3)SC2)cc1 | 14µM*
O=C(Oc1ccc2ccc(O)cc2c1)c1ccccc1Cl | 50%
Cc1cc(C)n2nc(CNS(=O)(=O)c3ccc(F)c(C)c3)nc2n1 | 61%
Cc1ccc(/C=C/C2=Cc3c(sc(NC(=O)CSc4n[nH]c(N)n4)c3C#N)C(C)(C)C2)o1 | 75%
O=C(c1cc(S(=O)(=O)N2CCOCC2)ccc1Cl)N1CCN(c2ccccn2)CC1 | 87%
COc1ccc(S(=O)(=O)N2CCN(C(=O)c3cccs3)CC2)cc1 | 80%
COc1ccc(NC(=O)/C(Cl)=C(/Cl)S(=O)Cc2ccccc2Cl)cn1 (stereo unspecified) | 41%
CCN(CC)c1ccc2cc(S(=O)(=O)c3ccc(C)cc3)c(=O)oc2c1 | 35%
COc1cccc(NC(=O)CSc2nnc(C)s2)c1 | 42%
Cc1ccc(-c2nc3c(c(=O)[nH]c(=O)n3Cc3ccccc3)n2C)o1 | 48%
Cc1ccc(CNC(=O)Cn2c(=O)oc3ccccc32)o1 | 38%
COc1ccccc1CNC(=O)C1CCN(S(=O)(=O)c2ccc3c(c2)OCCCO3)CC1 | 49%
COc1cc([N+](=O)[O-])cc2sc(NC(C)=O)nc12 | 43%
COc1cc(/C=C/C(=O)CC(=O)/C=C/c2ccc(O)c(OC)c2)ccc1O | 30%
Cn1c2ccccc2c2nnc(SCC(=O)Nc3cccc(O)c3)nc21 | 48%[11.5 µM]
CCN1C(=O)N/C(=C/c2ccc(C)o2)C1=O | 40%
CC(=O)c1c(C)[nH]c(C(=O)Nc2cccc(S(=O)(=O)N(C)c3ccccc3)c2)c1C | 41%
Cc1ccc(C(=O)/C=C/C(=O)c2ccc(C)cc2)cc1 | 54%
COc1cc(C(c2nnnn2C(C)(C)C)N2CCN(c3nc4ccccc4s3)CC2)ccc1O (stereo unspecified) | 83%
N/C(=N\OC(=O)c1ccc(Cl)cc1Cl)c1ccccn1 | 14µM*
Cc1cc(C)c(NC(=O)NC(=O)c2cccc(F)c2)c(C)n1 | 31%
Cc1ccccc1NC(=O)C1CCCN1/C=C/C(=O)C(F)(F)F (stereo unspecified) | 40%
COc1ccc(NC(=O)c2[nH]c(C)c(C(C)=O)c2C)cc1 | 39%
O=C(Cc1c[nH]c2ccccc12)NCc1ccc(Cl)cc1Cl | 33%
CCN(CC)CCn1c(C)nc2ccccc21 | 0%
SMILES | PKM2 inh
COc1ccc(N=Nc2n(C)c3ccccc3[n+]2C)cc1 | 13µM*
CN(C(=O)CSc1nc2ccccc2s1)c1c(N)n(Cc2ccccc2)c(=O)[nH]c1=O | 33%
CCCCNS(=O)(=O)c1ccc2nc(SCC(=O)c3ccc(C#N)cc3)[nH]c2c1 | 95%
COc1ccc2nc(/N=C/c3c(C)[nH]n(-c4ccc(C)cc4)c3=O)sc2c1 | 14µM*
COCC(=O)OCC(=O)Nc1ccc(Cl)cc1[N+](=O)[O-] | 76%
CCNc1sc(C(=O)c2cccs2)c(N)c1-c1nc2ccccc2s1 | 44%
c1ccc(-c2noc(-c3ccc4c(c3)OCO4)n2)nc1 | 8.9µM*
Cc1cccc(N2CCN(C(=O)c3c(Cl)cnn3C)CC2)c1C | 36%
O=C1CCC(=O)N1c1cccc(-c2nc3ccccc3o2)c1 | 27%
CCOC(=O)C1=C(C)N(C)C(=O)NC1c1cccc2ccccc12 (stereo unspecified) | -25%
CC(C)(C)NC(=S)N/N=C\c1ccc(-c2ccc([N+](=O)[O-])cc2)o1 | 43%
Cn1c(CCNC(=O)c2ccco2)nc2cc(NS(=O)(=O)c3ccc(Cl)cc3)ccc21 | 82%
O=C(Nc1ccc2c(c1)OCCO2)c1ccccn1 | 14µM*

Screening results (PubChem BioAssay)
